A word on the inhibition: it is the relative decrease from the control value, in per cent.

A short description of the assay: inhibitors of T. brucei MetRS aminoacylation, late-stage follow-up, biochemical, radioactivity, round 1 (AID 743060). The settings on record: purified enzyme, radiolabel aminoacylation, scintillation, 2 h; at 1 µM; stronger effect = higher value.
In the case of `Brc1cnc2nc(SCc3nc4ccccc4[nH]3)[nH]c2c1`, the inhibition is 23.7%.
Turning to `CCN(CC)C(=O)C(=O)c1cn(CC(=O)Nc2cccc(OC)c2)c2ccccc12`, the inhibition turned out to be 41.4%.
Under `O=C(CC(=O)Nc1cccc(Cl)c1)NN=Cc1ccccc1` stands 28.2%; under `CN(Cc1cc(Cl)cc(Cl)c1)[C@H]1C[C@H]2c3[nH]c4ccccc4c3CCN2C(=O)[C@H]1CO`, 95.1%; under `O=C(Cn1cc(C(=O)C(=O)N2CCOCC2)c2ccccc21)Nc1cccc(C(F)(F)F)c1`, 87.5%.
Under `CN1CC(=O)N2C(c3cccc([N+](=O)[O-])c3)c3[nH]c4ccccc4c3C[C@H]2C1=O` (stereo partly specified) stands 57.7%; under `CCN(CC)C(=O)C(=O)c1cn(CC(=O)Nc2ccccc2OC)c2ccccc12`, -7.03%.
In the case of `COc1cccc(NC(=O)CSc2nnc3c(n2)[nH]c2ccc(C)cc23)c1` it was 97.7%; in that of `O=C(Cn1cnc2ccccc21)Nc1cccc([N+](=O)[O-])c1`, 44.9%; in that of `CC(=O)N(CCc1ccccc1)C1CC(=O)N(c2ccc(Br)cc2)C1=O` (stereo unspecified), -12.2%.
For `O=C(NCc1nc2ccccc2[nH]1)C1=C[C@H](c2ccc(Br)cc2)C[C@H](OCc2ccc(CO)cc2)O1`, the inhibition was 50.3%.
Turning to `O=C(NCCc1nc2ccccc2[nH]1)c1ccc(Cl)c([N+](=O)[O-])c1`, the inhibition was 89.8%.
Consider `CC(CC(=O)Nc1cccc(Br)c1)=NNC(=O)c1ccc(O)cc1O`, for which the inhibition came out at 36.5%.
In the case of `CCc1ccc2[nH]c3nc(SCC(=O)NCc4cccc(OC)c4)nnc3c2c1` it was 4.75%.
Under `Cc1cccc(NC(=O)C2CC(=O)n3c(nc4ccccc43)N2)c1` (stereo unspecified) stands 3%; under `O=C(NCc1nc2ccccc2[nH]1)C1=C[C@@H](c2ccc(Br)cc2)C[C@@H](OCc2ccc(CO)cc2)O1`, 62.1%.

For the origin of these results see PubChem BioAssay AID743060 (The Scripps Research Institute Molecular Screening Center, 2013).
